In PubChem BioAssay AID584 (National Center for Advancing Translational Sciences (NCATS), 2007):
About 65 (0.09%) of roughly 71,000 compounds were called active. The sample as a whole holds a higher share of actives than the screen did. Unmarked numbers belong to inactive results. The call rests on the fitted dose curve; in most records, active means well fitted curve in the direction sought with a large enough effect; inconclusive means small, poorly fitted or top-dose-only effect; inactive means flat fitted curve, though single readings scatter.
On the % scale 0 is the no-effect control and ±100 the full control effect.

Each molecule was assayed against Beta-lactamase (Escherichia coli (strain K12)) (UniProt P00811) (assay: Promiscuous and Specific Inhibitors of AmpC Beta-Lactamase (assay with detergent)). Conditions: purified AmpC, nitrocefin hydrolysis with detergent; series mostly up to 28.7 µM; activity change, negative = inhibition: at the top concentration.
Chain of Beta-lactamase (Escherichia coli (strain K12)) (P00811 whole entry, looked up): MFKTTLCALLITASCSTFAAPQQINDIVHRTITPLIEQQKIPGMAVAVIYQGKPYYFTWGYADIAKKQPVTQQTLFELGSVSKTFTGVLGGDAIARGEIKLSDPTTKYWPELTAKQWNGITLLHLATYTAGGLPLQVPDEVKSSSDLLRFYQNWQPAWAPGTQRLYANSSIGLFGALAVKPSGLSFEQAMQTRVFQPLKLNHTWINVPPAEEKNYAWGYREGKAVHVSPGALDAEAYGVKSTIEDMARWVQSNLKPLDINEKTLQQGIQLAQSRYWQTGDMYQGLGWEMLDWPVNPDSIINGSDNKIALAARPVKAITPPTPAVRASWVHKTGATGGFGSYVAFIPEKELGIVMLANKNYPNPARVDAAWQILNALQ
Description: NIH Molecular Libraries Screening Centers Network [MLSCN]
NIH Chemical Genomics Center [NCGC]
PI Name: Shoichet, Brian K.
This aggregation profiling approach exploits the sensitivity of aggregate formation to detergent. Inhibition of b-lactamase is measured in the presence and absence of 0.01% Triton X-100. This particular assay had the prescence of 0.01% Triton X-100. See Pubchem assay "Promiscuous and Specific Inhibitors of AmpC Beta-Lactamase (assay without detergent)" for related screen. Compounds that inhibit only in the absence of detergent are considered likely promiscuous aggregators.
A screen of 1,030 compounds was performed in Brian Shoichet's lab in 96-well format. AmpC activity was measured by following the absorbance at 480 nm. Nitrocefin is a chromogenic substrate: while nitrocefin is yellow (lmax 390 nm), the product of its hydrolysis is red (lmax 486 nm, 17,000 M-1). AmpC beta lactamase was provided by Brian Shoichet and Brian Feng, UCSF.
NCGC Assay Protocol Summary:
20 mM phosphate buffer, pH 7.0
Triton X-100: No Detergent screen: 0.0001%, Detergent screen: 0.01%.
Buffer in columns 3 and 4 as negative control (no enzyme).
5.3 nM AmpC in columns 1, 2, 5-48. Titration of UCSF compound 9 control (from 10 mM, then 1:2) pin-transferred to column 2. Column 1 is neutral (100% activity).
Six uL of reagents were dispensed to 1536-well Greiner black clear bottom plates. Compounds and controls (23 nL) were transferred via Kalypsys PinTool. The plates were incubated for 15 min at room temperature, and then 2 uL of 800 uM solution of nitrocefin was added to start the reaction. The plates were immediately transferred to and read every 20 seconds for 4 min on ViewLux (Perkin-Elmer) High-throughput CCD imager using 480 nm absorbance protocol. During dispense, reagent bottles were kept submerged into 4 deg C water bath.
Keywords: NIH Roadmap, MLSCN, MLI, MLSMR, qHTS, NCGC, AmpC Beta-Lactamase, Aggregation
In the case of `Cc1ccc(C2(c3ccc(C)cc3)NC(=O)N(Cc3c(C)noc3C)C2=O)cc1`, the “activity change, negative = inhibition” value was -4.23%. For `CC(C)(C)NC(=O)C(c1ccncc1)N(C(=O)CNC(=O)c1ccco1)c1ccc2c(c1)OCO2` (stereo not drawn), the “activity change, negative = inhibition” value was -3.56%. `Cc1cccc2cc(CN(Cc3nnnn3Cc3ccccc3)C3CCCC3)c(=O)[nH]c12` was tested, and the “activity change, negative = inhibition” value was 30.9%. With `COc1ccc(CCN2CNc3c(c(=O)n(C)c(=O)n3C)C2)cc1OC` the “activity change, negative = inhibition” value was -3.65%. `CC(C)(C)C(=O)CCN1C(=O)C2(OCCO2)c2ccccc21` was tested, and the “activity change, negative = inhibition” value was -1.15%. `O=C(Nc1ccccc1F)c1cc(S(=O)(=O)N2CCCCC2)cs1` was tested, and the “activity change, negative = inhibition” value was -3.84%. In the case of `Cc1ccc(C)n1-c1ccncc1`, the “activity change, negative = inhibition” value was -1.08%. `Cc1noc(C)c1-c1nccc(N2CCOCC2)n1` was tested, and the “activity change, negative = inhibition” value was 0.7%. Work on `O=C(O)C(=O)Cc1ccc2c(c1)OCO2` yielded an activity change, negative = inhibition of -2% [at 5.75 µM]. With `O=C(CCCCn1c(=O)[nH]c2ccccc2c1=O)NCc1ccc2c(c1)OCO2` the “activity change, negative = inhibition” value was 14.5%. In the case of `CCCn1c(SCC(N)=O)nnc1C(C)C`, the “activity change, negative = inhibition” value was -2.16%. For `CC(=O)Oc1cccc(N2C(=O)CC(Nc3ccc(N4CCOCC4)cc3)C2=O)c1` (stereo not drawn), the “activity change, negative = inhibition” value was -7.46%. For `CCCCCCn1c(CN2CCCC(C)C2)nc2c1c(=O)n(C)c(=O)n2C` (stereo not drawn), the “activity change, negative = inhibition” value was -7.21%. In the case of `O=c1c(-c2ccc(F)cc2)nc2cnc(N3CCOCC3)nc2n1-c1ccccc1`, the “activity change, negative = inhibition” value was -2.6%. `Cc1cn(C2C=CC(CO)O2)c(=O)[nH]c1=O` (stereo not drawn) was tested, and the “activity change, negative = inhibition” value was -3.11%. For `Cc1ccc(N2C(=O)c3oc4ccccc4c(=O)c3C2c2cccnc2)nc1` (stereo not drawn), the “activity change, negative = inhibition” value was 12.4%. With `C=CCOc1ccc(C2/C(=C(\O)c3c(C)[nH]c(C(=O)OC)c3C)C(=O)C(=O)N2CCN(C)C)cc1` (stereo not drawn) the “activity change, negative = inhibition” value was -1.73%. For `O=C(NCC1CCCO1)C(C(=O)c1ccccc1)n1cc(Cl)ccc1=O` (stereo not drawn), the “activity change, negative = inhibition” value was 7.55%. With `NC(=O)c1ccc(OC[C@H](O)CN2CC=C(c3ccc(F)cc3)CC2)cc1` the “activity change, negative = inhibition” value was -3.1%. With `COCC(C)NC(=O)c1ccc(Cl)c(Cl)c1` (stereo not drawn) the “activity change, negative = inhibition” value was -5.24%. With `COc1ccccc1-n1nnnc1S(=O)(=O)Cc1ccc(Cl)cc1` the “activity change, negative = inhibition” value was 1.38%. In the case of `O=C(C(NS(=O)(=O)c1cccc2nsnc12)c1ccccc1)N1CCN(c2ccccn2)CC1` (stereo not drawn), the “activity change, negative = inhibition” value was -0.797%. In the case of `CCOc1ccc(OCC)c(NC(=O)CSc2nnc(Cn3cnc4ccccc43)n2C)c1`, the “activity change, negative = inhibition” value was -2.84%. With `O=C(Nc1ccccc1)N[C@H]1C[C@H](C(=O)O)Nc2cc(Cl)cc(Cl)c21` the “activity change, negative = inhibition” value was -2.4%. For `O=C(O)CSCNC(=O)CC12CC3CC(CC(C3)C1)C2`, the “activity change, negative = inhibition” value was -1.26%. `COc1ccc2[nH]cc(CCNc3cc(-c4ccccc4CN(C)C)ncn3)c2c1` was tested, and the “activity change, negative = inhibition” value was 9.4%. In the case of `CC(=O)N1CCc2cc(S(=O)(=O)Nc3ccccc3N3CCN(C)CC3)ccc21`, the “activity change, negative = inhibition” value was 11.9%. `O=C1c2oc3ccccc3c(=O)c2C(c2cccc(O)c2)N1c1ccccn1` (stereo not drawn) was tested, and the “activity change, negative = inhibition” value was 9.36%. With `CCOc1cc(C(=O)N2CCc3cc(OC)c(OC)cc3C2)ccc1OC(F)F` the “activity change, negative = inhibition” value was -2.69%. In the case of `O=C1c2oc3ccc(Br)cc3c(=O)c2C(c2cccc(F)c2)N1CCO` (stereo not drawn), the “activity change, negative = inhibition” value was -4.42%. With `CC(=O)N1[C@H](C)C=C[C@]1(Cc1ccccc1)C(=O)NCc1ccccn1` the “activity change, negative = inhibition” value was 13.8%. For `Cn1cccc1C1(C(F)(F)F)NCCNC1=O` (stereo not drawn), the “activity change, negative = inhibition” value was -0.082%. In the case of `COc1ccc(C)c(Cn2c(-c3nonc3N)nc3ccccc32)c1`, the “activity change, negative = inhibition” value was -2.41%. With `CC(C)c1cc(C(=O)O)on1` the “activity change, negative = inhibition” value was -6.27%. `COc1ccc(C(=O)Nc2c(N)nc(SCC(=O)N3CCC(C)CC3)[nH]c2=O)cc1OC` was tested, and the “activity change, negative = inhibition” value was 6.59%. In the case of `COc1cccc(NC(=O)c2ccccc2SC)c1`, the “activity change, negative = inhibition” value was -2.07%. In the case of `COC(=O)c1ccc(NC(=O)CSc2nnc(-c3ccncc3)n2C)cc1`, the “activity change, negative = inhibition” value was 12.1%. `CCOC(=O)c1ccc(N2C(=O)CC(N3CCC(C(=O)OCC)CC3)C2=O)cc1` (stereo not drawn) was tested, and the “activity change, negative = inhibition” value was 6.93%. In the case of `c1csc(CN2CCN(Cc3cccs3)C2c2cccs2)c1`, the “activity change, negative = inhibition” value was 3.14%. With `CCCCSc1nnc(-c2ccc(NC(=O)CC)cc2)n1C` the “activity change, negative = inhibition” value was -3%. For `CCN(CC(=O)NC(C)C)C(=O)CCNC(=O)c1ccc(Cl)cc1`, the “activity change, negative = inhibition” value was -4.89%. With `CCn1c(=O)cc(SCC(=O)NCc2ccc3c(c2)OCO3)c2ccccc21` the “activity change, negative = inhibition” value was 2.33%. With `CC[C@@](O)(C(=O)O)c1cc2n(c(=O)c1CO)Cc1cc3ccccc3nc1-2` the activity change, negative = inhibition was -3.6% [at 5.75 µM]. For `CCOC(=O)C1C(=O)C=C(c2ccc(OC)cc2)CC1c1ccco1` (stereo not drawn), the “activity change, negative = inhibition” value was -3.67%. `O/N=C1\CC2(Cc3nonc31)OCCO2` was tested, and the “activity change, negative = inhibition” value was -0.261%. For `O=C(c1cccc(S(=O)(=O)N2CCOCC2)c1)N1CCOCC1`, the “activity change, negative = inhibition” value was 7.65%. In the case of `CC12CN(Cc3ccccc3)CC(C)(CN(Cc3ccccc3)C1)C2=NO`, the “activity change, negative = inhibition” value was 6.05%. In the case of `O=C(c1ccccc1-c1ccccc1)N1CCOCC1`, the “activity change, negative = inhibition” value was -4.93%. For `O=C(NCc1ccco1)c1ccc(CS(=O)(=O)Cc2ccc(F)cc2)o1`, the “activity change, negative = inhibition” value was -3.7%. `CCS(=O)(=O)N1CCCC(C(=O)NCCCN(C)Cc2ccccc2)C1` (stereo not drawn) was tested, and the “activity change, negative = inhibition” value was -2.63%. In the case of `c1ccc2nc(C3=NCCN3)cnc2c1`, the “activity change, negative = inhibition” value was -0.2%. In the case of `O=C(CN(CC1CCCO1)C(=O)CNS(=O)(=O)c1ccccc1)NCc1ccccc1` (stereo not drawn), the “activity change, negative = inhibition” value was 1.85%. With `CCOc1ccc2nc(NCCNS(=O)(=O)c3ccccc3)c(C#N)cc2c1` the “activity change, negative = inhibition” value was 7.14%.
